# WRN helicase inh – qHTS for Inhibitors of WRN Helicase; Bifunctional 3'-5' exonuclease/ATP-dependent helicase WRN (Homo sapiens), Q14191; WRN helicase unwinding, fluorescent forked duplex, kinetic; Potency, µM (titrated, usually from 114 µM), for inactives: at the highest dose activity change, negative = inhibition, hits mostly inhibitors; 0.46% of 360,000 active; AID 651768, 2012; note: nearly all actives have a fitted effect of over 55% in size
#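 Kinetic fluorescence helicase assay: unwinding of a quenched forked DNA duplex (100 nM final) with 2 mM ATP final raises red fluorescence (525/598 nm). Compounds sat 15 min at room temperature with 20 nM WRN beforehand.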
# L3MBTL1 inh – qHTS Assay for the Inhibitors of L3MBTL1; Lethal(3)malignant brain tumor-like protein 1 (Homo sapiens), Q9Y468; AlphaScreen L3MBTL1–H3K9me1 peptide binding; Potency, µM (titrated, usually from 57.1 µM), for inactives: at the highest dose activity, negative = inhibition, most hits filed as inhibitors; 0.66% of 230,000 active; AID 485360, 2010; note: nearly all actives have a fitted effect of over 60% in size
#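 L3MBTL1 50 nM + b-AHA-H3(1-15)K9me1 75 nM, 30 min RT; compound added, 30 min RT; streptavidin donor/Ni-chelate acceptor beads 10 ug/mL each final, 30 min RT dark; AlphaScreen read.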
# FEN1 inhibitor – qHTS Assay for the Inhibitors of Human Flap endonuclease 1 (FEN1); P39748; Recombinant FEN1 flap cleavage, fluorescence, 15 min; Potency, µM (top dose mostly 114 µM), without a hit: top-dose activity change, negative = inhibition, actives largely listed as inhibitors; 0.35% of 390,000 active; AID 588795, 2011; note: nearly all actives have a fitted effect of over 65% in size
#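 Read-out was taken twice, immediately and after 15 min, following addition of 50 nM substrate to 10 nM FEN1 that had sat with test compound for 15 min at room temperature. Curves came from a four-parameter Hill model.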
# BLM inh – qHTS Assay for Inhibitors of Bloom's syndrome helicase (BLM) | recombinant BLM DNA unwinding, fluorescence dequenching | Potency, µM (doses to about 56.1 µM), without a hit: top-dose activity change, negative = inhibition, most hits filed as inhibitors | 0.2% of 350,000 active;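 note: plate controls were vehicle for no effect and no enzyme for full effect; nearly all actives have a fitted effect of over 35% in size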
# RECQ1 inh-1 – qHTS Assay for Inhibitors of RecQ-Like Dna Helicase 1 (RECQ1); ATP-dependent DNA helicase Q1 (Homo sapiens), P46063; RECQ1 DNA unwinding, red fluorescence kinetic read; Potency, µM (doses to about 57.3 µM), inactives show at the top dose activity, negative = inhibition, most hits filed as inhibitors; 0.54% of 240,000 active; AID 2549, 2010;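 note: plate controls were vehicle for no effect and no enzyme for full effect; nearly all actives have a fitted effect of over 30% in size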
#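 50 nM RECQ1T1 preincubated 15 min with compound in Tris pH 8.0 buffer with MgCl2, DTT, Tween-20 and 2.5 ug/ml poly(dI-dC); started with 200 nM TAMRA/BHQ-2 forked duplex and 2 mM ATP. Unwinding read as fluorescence (525/598 nm), two reads 2 h apart.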
# RECQ1 inh conf – Confirmation qHTS Assay for Inhibitors of RecQ-Like Dna Helicase 1 (RECQ1); shares compounds with RECQ1 inh-1; RECQ1 helicase DNA unwinding, fluorescence; Potency, µM (titrated, usually from 229 µM), inactives show at the highest dose activity change, negative = inhibition, hits mostly inhibitors; 28% of 610 active; note: nearly all actives have a fitted effect of over 45% in size
# ADP FP counter – Counterscreen for RECQ1 Inhibitors: ADP Fluorescence Polarization Displacement Assay; 27% of 530 active; ADP fluorescence polarization displacement counterscreen; shares compounds with RECQ1 inh-1; Potency, µM (top dose mostly 228 µM), inactives show top-dose activity change, negative = inhibition, hits mostly inhibitors; note: nearly all actives have a fitted effect of over 45% in size
# RECQ1 inh-2 – Confirmation qHTS Assay for Inhibitors of RecQ-Like Dna Helicase 1 (RECQ1) - Round 2 Cherry Picks; 15% of 1,100 active; shares compounds with RECQ1 inh-1; Potency, µM (top dose mostly 119 µM), without a hit: top-dose activity, negative = inhibition, usual class: inhibitors; AID 504841, 2011; recombinant RECQ1 DNA unwinding, red fluorescence; note: nearly all actives have a fitted effect of over 50% in size
# * hit, by the source's call; i = inactive; u = inconclusive; x = no result given; [ ] = another dose, or the depositor's remark. Hits are enriched below; roughly 0.99% of the tested compounds scored in any of these assays. Calls come from the whole dose curve; as a rule, active = well fitted curve in the direction sought with a large enough effect; inconclusive = small, poorly fitted or top-dose-only effect, or another doubt; inactive = no such curve, though single readings can be large; an effect the other way counts as inactive or inconclusive. Unless noted, % is set by controls: 0 for no effect and ±100 for the full control effect; potency is the fitted concentration of half-maximal effect.
SMILES,WRN helicase inh,L3MBTL1 inh,FEN1 inhibitor,BLM inh,RECQ1 inh-1,RECQ1 inh conf,ADP FP counter,RECQ1 inh-2
O=c1c2ccccc2nc2sc(Nc3cccc(Cl)c3)nn12,x,7.3%,16.5%,x,x,x,x,x
CCOc1ccccc1NC(=O)CN(C)S(=O)(=O)c1cnc[nH]1,9.0%,13.7%,3.4%,-1.2%,15.8µM*,-1.0%[114 µM],7.6%[91.9 µM],-1.8%
O=C(CCCn1c(=O)c2ccccc2n(CC(=O)NCc2ccco2)c1=O)NCc1ccco1,-21.5%,x,7.1%,-2.2%,i,x,x,x
O=C(NCCCn1ccnc1)NC(C(F)(F)F)C(F)(F)F,1.1%,-21.1%[11.4 µM],4.4%,-2.3%,10.6%,x,x,x
COc1ccc(CN2C(=O)[C@@H]3Cc4c([nH]c5ccccc45)C(C)(C)N3C2=O)cc1,x,x,5.8%,x,x,x,x,x
O=c1c2ccccc2nc(N/N=C/c2c(O)ccc3ccccc23)n1O,-16.4%,u,u,-23.3%,-25.4%,x,x,x
CNc1ccc(Br)cc(C(=O)/C=C/c2ccc3c(c2)OCO3)c1=O,u,28.2µM*,50.1µM*,-22.7%,u,x,x,u
O=C(O)CCC(=O)N1CCc2cc(S(=O)(=O)N3CCCCC3)ccc21,1.4%,2.4%,-12.8%,-3.0%,9.4%,-1.9%,11.6%,x
C/C(=N\N=C(c1ccccc1)c1ccccc1)c1cccs1,-5.0%[57.1 µM],-3.6%,7.1%,-9.2%,17.8µM*,-4.2%[114 µM],-9.3%[91.9 µM],x
O=C(NCc1ccco1)C(=O)NCC1OCCN1S(=O)(=O)c1cc(F)ccc1F (centres undefined),1.4%,x,-1.7%,-11.9%,17.8µM*,5.8%[114 µM],-2.8%[91.9 µM],x
Cc1cccc(CNC(=O)C2CCN(c3nnc(-n4c(C)ccc4C)s3)CC2)c1,x,x,-14.0%,-5.9%,x,x,x,x
C=CCc1cc(CN2CC(C)OC(C)C2)c(O)c(OC)c1 (centres undefined),9.7%,x,-0.6%,x,x,x,x,x
COc1cc(O)c2c(=O)cc(-c3ccc(OC)c(-c4c(O)cc(O)c5c(=O)cc(-c6ccc(O)cc6)oc45)c3)oc2c1,x,x,x,1.4%,i,x,x,x
CN(C)C(CNS(=O)(=O)c1ccc(Cl)cc1)c1cccnc1 (centres undefined),4.0%,-4.5%,3.7%,-13.6%,-1.4%,x,x,x
O=C(/C=C/c1ccco1)Nc1sc2c(c1C(=O)O)CCC2,-3.2%[11.6 µM],u,-11.6%,5.3%,35.5µM*,x,x,u
O=C(/C=C/c1ccco1)N1CCCC(c2ccccc2)C1 (centres undefined),-18.8%,-12.0%,4.4%,-18.2%,u,x,x,u
COCCOC(=O)c1c(C)oc2ccc(NS(=O)(=O)c3cccs3)cc12,-17.4%,-19.9%,-8.1%,-11.4%,-29.3%,x,x,x
